Test results reported in ChEMBL document CHEMBL3988442, “University of Dundee, Small-Polar-MMV Screening Library” (2021).
Out of some 48,000 compounds screened, about 13,000 (27%) showed an effect of 50% or more. Some of the results follow.

test system: Wolbachia pipientis; experiment: Anti-Wolbachia Cell-Based Screen; format: functional; set-up: scale not given: in the data most compounds retested in dose-response had high values; conditions: 5 µM

Compound	Percent Effect
CC(C)c1nc(C2CCCN2C(=O)c2cnc[nH]2)no1 (stereo not drawn)	-3.664%
Cc1ccsc1-c1nccn1CCN1CCCCC1CO (stereo not drawn)	8.185%
O=C1NCCCCC1Sc1nnc(C2CC2)n1C1CC1 (stereo not drawn)	-22.11%
CC(C)Cn1c2c(ccc1=O)CC(NC(=O)c1ccsc1)CC2 (stereo not drawn)	-16.59%
COCC1c2nnn(CC3CC3)c2CCN1C(=O)C1CCOCC1 (stereo not drawn)	-9.696%
O=C(NCCn1ccnc1)N1CCN(Cc2cccnc2)CC1	109.3%
Cc1noc2nc(C3CCN(CC4=CCCOC4)CC3)cc(C(F)F)c12.Cl	-4.292%
COc1ccccc1CNC(=O)c1ccccc1-n1cnc(CN)c1	104.3%
Cc1nccc(CNS(=O)(=O)N2CCCC2c2ccc(C)o2)n1 (stereo not drawn)	-6.689%
O=c1oc(-c2cccs2)nn1CC1(O)CCCCC1	-6.599%
CC1(C)CC(NC(=O)c2cnn(-c3ccccc3F)c2N)CC(C)(C)N1	151.8%
Cc1ccc(C(=O)N2C[C@@H]3CN(c4ncccn4)C[C@@H]3C2)cn1	1.13%
COc1cccc(CCn2ccnc2-c2cn(C3CCNCC3)nn2)c1	111.7%
O=C(CN1CC(c2nc(-c3ccco3)no2)C1)NCC1CCCO1.O=C(O)C(=O)O (stereo not drawn)	8.836%
CCc1ccccc1OCC(=O)Nc1ccnc(OCCN(C)C)c1	4.07%
CN(c1cccnc1N1CCCC1)S(=O)(=O)c1cnn(C)c1	8.889%
Cc1cnc(C)c(N2CCN(Cc3ccc(-c4cc[nH]n4)o3)CC2)n1	2.715%
Cc1oc(NC(=O)C(C)N2CCN(CCO)CC2)c(C#N)c1C (stereo not drawn)	14.13%
CCCOc1ccc2c(c1)OCC(C(=O)NC(C)Cn1cccn1)=C2 (stereo not drawn)	18.55%
CCCOc1ccccc1C(N)CC(C)C (stereo not drawn)	-0.2003%
Cc1cc(C)n(CC2CCCN2Cc2ncc(C(C)(C)C)o2)n1 (stereo not drawn)	98.37%
CCc1nc2c(N3CCC4(CC3)CC(=O)N(CC(C)C)C4)ncnc2o1	-4.027%
Cc1cc(CS(=O)(=O)N(C)C(C)c2ccc(F)cc2)on1 (stereo not drawn)	-9.775%
O=C(C1CCCC1)N1CCCC2(CCN(c3cnccn3)CC2)C1.O=C(O)C(F)(F)F	-29.32%
CCC(=O)N1CCCC(c2nc(N(C)C)ncc2-c2ccc(F)cc2)C1 (stereo not drawn)	103.1%

Compound	Percent Effect
Cc1ccc(CNC(=O)C2CCN(C(=O)c3ccco3)CC2)n1C	1.7%
CC(Cc1cncs1)Nc1ncnc2cccc(F)c12 (stereo not drawn)	-13.2%
Fc1ccc2[nH]c([C@H]3CCN(C4CCOCC4)C3)nc2c1	-0.03029%
CN(C)C1CCN(C(=O)c2n[nH]c3c2CCN(CC2CCC2)C3)CC1	111.2%
Fc1ccccc1CN1CCC(c2noc(-c3ccccn3)n2)CC1	178%
CN1CCN(c2ncnc3c2c(C(=O)NC2CC2)c2ccccn23)CC1	-8.273%
CCCN1CCc2[nH]cnc2C12CCN(C(=O)CCn1cccn1)CC2	-44.41%
CCN1CCCCC1C(=O)N1CCC(OC2CCCC2)CC1 (stereo not drawn)	102.5%
COCCN(Cc1cccc(OCCO)c1)Cc1ccccc1F	0.9238%
c1ccc2c(c1)CC(CNCc1ccncc1)(N1CCCCC1)C2	-2.88%
CNCc1ccc([C@@H]2CN(C)C[C@H]2C(N)=O)cc1.Cl	68.94%
CC(C)(C)OC(=O)N1CCCN1C(=O)c1cccc2cc[nH]c12	-15.66%
COCC1CN(C(=O)CNC(C)=O)Cc2ncnn2C1 (stereo not drawn)	6.87%
CCN1C(=O)[C@]2(CC[C@@H]3CN(S(=O)(=O)CC(C)C)C[C@@H]32)N=C1C	-19.96%
COc1cc(N2CCC(c3nccn3Cc3ccccc3)CC2)ncn1	-9.757%
CCSc1ccc(NC(=O)N2CCCC2c2ccncc2)cn1 (stereo not drawn)	-0.7424%
O=C(O)C(F)(F)F.O=C(O)C(F)(F)F.O=C(c1ccncc1)N1CC[C@@H]2CN(C3CCOCC3)CCO[C@@H]2C1	103.2%
CNC(=O)CN1CCC(NC(=O)Cn2cc(C)c3ccccc32)CC1	-8.28%
Cc1nn(C)c(N(C)C)c1CNCc1cccnc1	7.028%
Cn1cnc2ccc(NC(=O)CCCn3cccn3)cc2c1=O	106.9%
Cc1ccc(CN2CC3(CCN(C(=O)Cc4ccc(Cl)cc4)C3)C2)o1	100.7%
O=C(NCC1CC1)C12CC(CN1Cc1nccs1)C2	-8.528%
CN(C)CCO[C@@H]1CC[C@H]2[C@H]1OCCN2C(=O)c1ccncc1	113.2%
CC(C)CN1CCC2(CCN(Cc3nccs3)CC2)C1=O.O=C(O)C(F)(F)F	1.148%
CCOc1cc(C(=O)N2CCCC(c3nc(C)c(C)s3)C2)ccn1 (stereo not drawn)	118.9%

Compound	Percent Effect
Cc1cccc(C(=O)NC2CCN(c3cnn(C)c3)C2=O)c1C (stereo not drawn)	3.687%
Cn1ncc2c(N[C@H]3CC[C@@H](N)CC3)nc(C(C)(C)C)nc21	-50.36%
Cc1ccc(C(=O)N2CCSCC2)cc1NC(=O)Cn1cncn1	-1.948%
Cc1ncnc2c1CCN(Cc1nccs1)CC2.O=C(O)C(F)(F)F	-9.134%
CCC(NC(=O)Nc1ccc(OC)c(C)c1)c1noc(C)n1 (stereo not drawn)	-4.029%
COc1c(Br)cccc1CCNC(=O)c1ncoc1C	-6.421%
CN(C)CCN(Cc1ccc(Cl)cc1)C(=O)c1cnccn1	-5.634%
CN1CCN(C(=O)c2n[nH]c3c2CN(Cc2nccs2)CC3)CC1	-8.434%
COc1ncnc2c1CCN(CC1CCOC1)CC2 (stereo not drawn)	-41.04%
O=c1cc(N2CCOCC2)cnn1CCc1ccc(F)cc1	-9.338%
Cc1nn(C)c(C)c1CN(C)C1CCN(c2ncnc3[nH]cnc23)CC1	0.8279%
Cc1ccc(N2CC[C@H]3OCC[C@@]3(C(=O)NC(C)C)C2)nn1.O=C(O)C(F)(F)F	-2.332%
CCNC(=O)N(C)C1CCCc2nc(C)sc21 (stereo not drawn)	9.089%
CC(C)c1cc(NC(=O)CNC2CCCN(c3cccnn3)C2)on1 (stereo not drawn)	100.2%
CSCCC(Nc1nc(C)cc(C)n1)C(=O)NC1CC1 (stereo not drawn)	102.4%
CCN1CCN(C(=O)c2ccc(OC)nn2)c2ccccc21	6.209%
Cc1cc(C)n(C2CN(CC(=O)NCC(C)(C)N3CCOCC3)C2)n1	4.363%
COc1cccc(CC(=O)N2CCC(O)(C(F)(F)F)C2)c1 (stereo not drawn)	-3.145%
CN1CCN(C)C(c2nnc3ccc(C(=O)N4CCOCC4)cn23)C1.O=C(O)C(F)(F)F.O=C(O)C(F)(F)F (stereo not drawn)	7.547%
Cc1nc(-c2ccccc2)sc1CNC1CCc2ncnn2C1 (stereo not drawn)	88.63%
O=S1(=O)CCC(N2CCN(c3cc(C(F)(F)F)ccn3)CC2)C1 (stereo not drawn)	0.5225%
CC(=O)c1cn(CC(=O)N2CCCC(O)(CO)C2)c2ccccc12 (stereo not drawn)	-9.342%
CC(CCO)Nc1cccc(C(F)(F)F)n1 (stereo not drawn)	-9.729%
CC(C)c1nccn1-c1cncc(C2CCCN2Cc2cccnc2)n1 (stereo not drawn)	151.3%
COCC1CN(c2ncccn2)Cc2cnn(CC3CC3)c21 (stereo not drawn)	112.4%

Compound	Percent Effect
O=C(O)C(F)(F)F.O=C1CC(c2ccncc2)C2(CCN(C(=O)c3cccs3)CC2)N1 (stereo not drawn)	1.39%
CS(=O)(=O)c1cccc(S(=O)(=O)NCCCN2CCNC(=O)C2)c1	4.336%
Cn1cc(C(=O)CC2CCCN2C(=O)c2ccn3ccnc3c2)cn1 (stereo not drawn)	8.483%
NS(=O)(=O)c1cnc(NCC2(c3ccccc3)CCC2)s1	-8.019%
CCc1cc(NC2CCN(Cc3ccccc3F)CC2)n2nccc2n1	21.54%
CC(C1CC1)N(C)C(=O)CCn1cccn1 (stereo not drawn)	-12.77%
O=C(NCc1cccnc1)[C@@H]1CC[C@@H]2[C@@H](CCN2c2ncc(F)cn2)O1.O=C(O)C(F)(F)F.O=C(O)C(F)(F)F	-0.1893%
Cc1cc(CN2CCN(C(=O)C3(C#N)CCCCC3)CC2)on1	-1.898%
Nc1nccc(C2CCN(CC3CC3)C2)n1 (stereo not drawn)	123.6%
CC(SCCC(=O)NC(N)=O)c1cccc(F)c1 (stereo not drawn)	-9.647%
CCOc1ccc(CNC(=O)c2cnc(OC)nc2)cc1	-7.599%
CCNC(=O)c1ncn2c1CN(C)S(=O)(=O)c1ccccc1-2	6.974%
CCc1cc(C(=O)N2CCC3(CCCN(CC4CC4)C3=O)C2)cs1 (stereo not drawn)	55.55%
CC(C)N1CC(C(=O)N2CCN(CCn3cccc3)CC2)CC1=O (stereo not drawn)	11.86%
CCOCCCC(=O)NS(=O)(=O)c1ccc(C)s1	-11.1%
CC(C)NC(=O)N1CCN(CCn2cccn2)c2ncccc2C1.O=C(O)C(F)(F)F	105%
O=C(O)c1cn(CC2CCCN(c3cnc4ccccc4n3)C2)nn1 (stereo not drawn)	0.3718%
CC(C)C(=O)Nc1cc(C(C)(C)C)nn1-c1ccccn1	3.907%
Cn1nc(C2CCN(CC(=O)NC3CC3)CC2)n(-c2ccccc2)c1=O	1.77%
Cn1cc(NC(=O)Cc2cccs2)c(=O)n(C)c1=O	-7.177%
CCc1cc(=O)[nH]c(-c2ccc(NCCc3ccc(O)cc3)nc2)n1	-8.547%
c1cc(CN2CCC(c3ccncc3)CC2)cc(Cn2cccn2)c1	-4.875%
O=C(NCCN1CCCC1)c1nc2c(o1)CN(C(=O)c1cccnc1)C2.O=C(O)C(F)(F)F.O=C(O)C(F)(F)F	-5.766%
